# Laboratory results from the supplement of paper PMC10849652.
# Of roughly 7,900 targets only a part is listed; those with a hit were picked by preference. About 0.6% of all pairs of compound and target were hits.
# Compound: CC[C@@H]1C(=O)N(C)c2cnc(Nc3ccc(C(=O)NC4CCN(C)CC4)cc3OC)nc2N1C1CCCC1
# Test: log2 fold change, soluble protein after heating vs DMSO (PISA); higher = thermal stabilisation; K562 cells, 10 uM, 30 min; active = over 0.2 and 3.5 SD of the protein, either way, in both replicates (recomputed)
# Outline: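 Soluble protein was defined as the supernatant after 21,000xg for 90 min. It came from K562 cells at 2×10^6 cells/mL given 10 μM compound for 30 min, heated in aliquots for 3 min across 48°C-58°C, pooled, and extracted in PBS with 0.5% NP-40 at 4°C, and was quantified by TMTpro 16plex LC-MS/MS with equalised channel sums. Thermal stability against control samples, from duplicates, is reported as log2 fold change.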
# UniProt Q9BY66, sequence (Q9BY66 whole entry, looked up): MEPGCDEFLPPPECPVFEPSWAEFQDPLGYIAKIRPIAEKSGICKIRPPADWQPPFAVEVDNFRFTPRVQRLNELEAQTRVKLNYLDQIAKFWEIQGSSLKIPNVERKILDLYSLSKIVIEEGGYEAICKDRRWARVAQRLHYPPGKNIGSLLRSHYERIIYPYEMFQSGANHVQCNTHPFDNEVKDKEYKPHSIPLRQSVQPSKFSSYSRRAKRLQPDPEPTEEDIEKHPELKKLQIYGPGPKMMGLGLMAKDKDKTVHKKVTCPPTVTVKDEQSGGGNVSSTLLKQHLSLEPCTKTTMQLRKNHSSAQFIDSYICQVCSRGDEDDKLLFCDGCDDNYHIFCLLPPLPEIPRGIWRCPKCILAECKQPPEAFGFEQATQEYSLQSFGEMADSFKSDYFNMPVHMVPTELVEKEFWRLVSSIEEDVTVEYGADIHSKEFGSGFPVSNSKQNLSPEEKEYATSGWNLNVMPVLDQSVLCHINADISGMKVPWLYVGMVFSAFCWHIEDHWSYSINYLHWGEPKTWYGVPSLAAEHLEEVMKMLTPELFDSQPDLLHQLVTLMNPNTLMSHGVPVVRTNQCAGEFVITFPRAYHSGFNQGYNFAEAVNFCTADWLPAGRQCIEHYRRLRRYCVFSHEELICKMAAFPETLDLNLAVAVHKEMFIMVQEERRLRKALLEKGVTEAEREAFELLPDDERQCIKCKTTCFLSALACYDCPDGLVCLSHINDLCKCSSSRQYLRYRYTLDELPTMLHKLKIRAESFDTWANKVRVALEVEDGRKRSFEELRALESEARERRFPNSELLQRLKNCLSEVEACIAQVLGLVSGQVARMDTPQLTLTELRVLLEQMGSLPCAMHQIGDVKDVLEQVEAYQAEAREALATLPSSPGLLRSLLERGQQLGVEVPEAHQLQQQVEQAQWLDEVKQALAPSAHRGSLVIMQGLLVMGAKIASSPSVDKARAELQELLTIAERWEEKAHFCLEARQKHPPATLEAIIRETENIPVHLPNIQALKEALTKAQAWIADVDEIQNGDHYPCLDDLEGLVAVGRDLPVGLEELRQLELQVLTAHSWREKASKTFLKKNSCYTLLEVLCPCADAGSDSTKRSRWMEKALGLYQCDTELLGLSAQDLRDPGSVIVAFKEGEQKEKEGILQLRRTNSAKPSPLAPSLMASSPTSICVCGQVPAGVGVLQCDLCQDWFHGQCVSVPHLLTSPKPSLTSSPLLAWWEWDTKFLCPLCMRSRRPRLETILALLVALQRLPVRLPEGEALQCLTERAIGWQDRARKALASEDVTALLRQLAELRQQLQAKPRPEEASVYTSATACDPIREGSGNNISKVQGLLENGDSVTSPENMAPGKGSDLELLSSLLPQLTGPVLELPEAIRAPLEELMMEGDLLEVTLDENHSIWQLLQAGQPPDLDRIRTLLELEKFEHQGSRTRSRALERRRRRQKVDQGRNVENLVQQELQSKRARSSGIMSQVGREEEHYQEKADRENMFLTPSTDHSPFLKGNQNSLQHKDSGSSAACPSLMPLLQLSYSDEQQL
# UniProt O94829, sequence (O94829 whole entry, looked up): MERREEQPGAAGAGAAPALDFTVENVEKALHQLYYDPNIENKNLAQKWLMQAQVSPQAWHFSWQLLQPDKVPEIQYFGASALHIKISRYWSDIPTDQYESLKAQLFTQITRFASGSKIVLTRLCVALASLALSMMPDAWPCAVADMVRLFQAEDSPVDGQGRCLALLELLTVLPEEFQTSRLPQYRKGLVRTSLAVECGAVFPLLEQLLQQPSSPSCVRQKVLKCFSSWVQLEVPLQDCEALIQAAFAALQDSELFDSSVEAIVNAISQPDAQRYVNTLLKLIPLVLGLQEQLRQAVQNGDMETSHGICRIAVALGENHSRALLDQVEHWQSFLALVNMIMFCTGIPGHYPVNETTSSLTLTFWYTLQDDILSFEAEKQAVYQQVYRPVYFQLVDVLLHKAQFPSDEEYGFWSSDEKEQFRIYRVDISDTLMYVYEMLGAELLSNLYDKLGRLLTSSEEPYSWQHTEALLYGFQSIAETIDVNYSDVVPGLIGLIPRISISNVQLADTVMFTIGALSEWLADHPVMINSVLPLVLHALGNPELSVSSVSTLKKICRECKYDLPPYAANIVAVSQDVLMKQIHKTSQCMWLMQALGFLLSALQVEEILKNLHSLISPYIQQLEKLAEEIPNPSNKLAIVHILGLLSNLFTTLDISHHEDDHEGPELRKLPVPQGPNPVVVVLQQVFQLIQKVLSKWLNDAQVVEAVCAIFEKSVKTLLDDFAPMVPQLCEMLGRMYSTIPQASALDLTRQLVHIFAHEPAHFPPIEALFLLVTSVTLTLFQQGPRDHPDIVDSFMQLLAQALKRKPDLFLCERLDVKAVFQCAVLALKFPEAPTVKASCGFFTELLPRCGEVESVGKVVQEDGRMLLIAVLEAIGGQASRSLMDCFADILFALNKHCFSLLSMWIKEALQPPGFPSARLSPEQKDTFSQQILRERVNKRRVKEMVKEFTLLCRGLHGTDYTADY
# UniProt P52732, sequence (P52732 whole entry, looked up): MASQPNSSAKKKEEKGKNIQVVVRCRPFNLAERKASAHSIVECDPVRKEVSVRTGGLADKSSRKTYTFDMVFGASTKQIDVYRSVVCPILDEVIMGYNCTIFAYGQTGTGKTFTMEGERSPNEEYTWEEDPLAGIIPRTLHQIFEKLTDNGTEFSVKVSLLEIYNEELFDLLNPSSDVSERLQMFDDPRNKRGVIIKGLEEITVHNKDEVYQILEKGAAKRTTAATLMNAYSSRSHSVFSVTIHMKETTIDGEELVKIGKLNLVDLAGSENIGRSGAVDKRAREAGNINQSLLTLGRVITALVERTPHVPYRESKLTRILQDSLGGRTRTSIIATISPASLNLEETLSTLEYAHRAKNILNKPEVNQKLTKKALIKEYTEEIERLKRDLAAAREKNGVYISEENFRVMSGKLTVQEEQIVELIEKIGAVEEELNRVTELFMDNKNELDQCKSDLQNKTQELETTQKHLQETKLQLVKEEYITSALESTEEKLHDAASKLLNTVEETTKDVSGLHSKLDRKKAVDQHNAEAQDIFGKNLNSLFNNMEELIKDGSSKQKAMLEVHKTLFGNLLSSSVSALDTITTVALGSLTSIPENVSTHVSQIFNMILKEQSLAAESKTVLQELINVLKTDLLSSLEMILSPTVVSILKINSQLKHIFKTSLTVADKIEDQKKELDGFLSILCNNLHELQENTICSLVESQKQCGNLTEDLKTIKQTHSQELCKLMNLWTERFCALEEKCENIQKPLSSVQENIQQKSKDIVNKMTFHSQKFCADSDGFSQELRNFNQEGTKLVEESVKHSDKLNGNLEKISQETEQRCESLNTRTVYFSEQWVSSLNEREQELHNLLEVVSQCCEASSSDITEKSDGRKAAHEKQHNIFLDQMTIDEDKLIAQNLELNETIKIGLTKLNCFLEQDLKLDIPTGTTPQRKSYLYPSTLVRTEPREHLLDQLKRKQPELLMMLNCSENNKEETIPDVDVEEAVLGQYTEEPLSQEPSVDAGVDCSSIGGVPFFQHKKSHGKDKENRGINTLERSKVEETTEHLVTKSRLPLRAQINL
# UniProt Q13418, sequence (Q13418 whole entry, looked up): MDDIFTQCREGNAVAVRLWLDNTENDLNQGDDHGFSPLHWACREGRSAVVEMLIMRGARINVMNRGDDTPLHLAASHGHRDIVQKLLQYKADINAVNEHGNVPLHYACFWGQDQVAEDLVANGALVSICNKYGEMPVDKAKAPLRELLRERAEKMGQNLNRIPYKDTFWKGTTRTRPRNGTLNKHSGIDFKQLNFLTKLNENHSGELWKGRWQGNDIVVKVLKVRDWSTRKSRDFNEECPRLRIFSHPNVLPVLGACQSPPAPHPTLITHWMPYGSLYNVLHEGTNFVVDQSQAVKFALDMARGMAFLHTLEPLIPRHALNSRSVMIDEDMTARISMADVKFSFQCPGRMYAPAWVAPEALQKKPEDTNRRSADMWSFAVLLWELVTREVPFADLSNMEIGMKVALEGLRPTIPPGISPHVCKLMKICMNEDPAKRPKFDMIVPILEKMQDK
# UniProt P33947, sequence (P33947 whole entry, looked up): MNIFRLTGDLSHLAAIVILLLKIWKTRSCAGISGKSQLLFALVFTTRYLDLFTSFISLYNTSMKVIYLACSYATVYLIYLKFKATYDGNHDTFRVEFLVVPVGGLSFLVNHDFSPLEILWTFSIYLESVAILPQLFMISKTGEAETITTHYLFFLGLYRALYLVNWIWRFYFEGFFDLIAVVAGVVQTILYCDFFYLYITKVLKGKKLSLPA
# UniProt Q9BQK8, sequence (Q9BQK8 whole entry, looked up): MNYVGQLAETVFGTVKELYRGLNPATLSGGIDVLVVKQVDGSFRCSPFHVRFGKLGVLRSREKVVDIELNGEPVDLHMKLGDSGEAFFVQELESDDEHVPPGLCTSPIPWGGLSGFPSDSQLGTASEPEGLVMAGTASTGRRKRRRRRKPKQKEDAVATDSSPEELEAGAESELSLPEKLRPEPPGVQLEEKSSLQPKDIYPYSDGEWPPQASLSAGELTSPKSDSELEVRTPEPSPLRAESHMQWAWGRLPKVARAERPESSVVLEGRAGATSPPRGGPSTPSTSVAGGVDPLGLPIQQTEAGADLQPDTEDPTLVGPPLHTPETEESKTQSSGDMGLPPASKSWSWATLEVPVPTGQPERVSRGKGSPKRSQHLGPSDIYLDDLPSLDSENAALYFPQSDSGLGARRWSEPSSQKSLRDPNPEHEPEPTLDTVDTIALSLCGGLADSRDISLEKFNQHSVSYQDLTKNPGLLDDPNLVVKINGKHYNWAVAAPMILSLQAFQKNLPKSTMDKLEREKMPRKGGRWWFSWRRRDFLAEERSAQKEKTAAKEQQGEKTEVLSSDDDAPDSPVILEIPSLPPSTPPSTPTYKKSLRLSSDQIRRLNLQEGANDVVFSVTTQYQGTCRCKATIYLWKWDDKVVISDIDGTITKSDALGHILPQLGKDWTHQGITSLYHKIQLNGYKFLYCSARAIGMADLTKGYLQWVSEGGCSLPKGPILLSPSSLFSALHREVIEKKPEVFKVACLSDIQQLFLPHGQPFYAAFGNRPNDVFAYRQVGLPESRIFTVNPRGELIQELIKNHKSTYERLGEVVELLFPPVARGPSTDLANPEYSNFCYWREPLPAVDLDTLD
row,Target,log2 fold change
1,IWS1 (UniProt Q96ST2),0.048 (inactive)
2,LUC7L2 (UniProt Q9Y383),-0.171 (inactive)
3,MARK3 (UniProt P27448),-0.057 (inactive)
4,MIEF1 (UniProt L0R8F8),-0.028 (inactive)
5,KIF11 (UniProt P52732),0.016 (inactive)
6,LPIN3 isoform 2 (UniProt Q9BQK8),0.016 (inactive)
7,INPP5B (UniProt P32019),0.021 (inactive)
8,LNPEP (UniProt Q9UIQ6),0.004 (inactive)
9,KDM1A isoform 2 (UniProt O60341),0.135 (inactive)
10,IPO13 (UniProt O94829),-0.367 (active)
11,MIEF1 (UniProt Q9NQG6),-0.053 (inactive)
12,KDELR2 (UniProt P33947),0.033 (inactive)
13,KTN1 (UniProt Q86UP2),0.039 (inactive)
14,KHDRBS1 (UniProt Q07666),0.148 (inactive)
15,KSR1 (UniProt Q8IVT5),-0.11 (inactive)
16,LUC7L3 (UniProt O95232),-0.057 (inactive)
17,LAMP2 (UniProt P13473),0.018 (inactive)
18,MED1 (UniProt Q15648),0.073 (inactive)
19,MICU2 (UniProt Q8IYU8),-0.135 (inactive)
20,ILK (UniProt Q13418),0.033 (inactive)
21,KIF13A (UniProt Q9H1H9),0.007 (inactive)
22,KIF3A (UniProt Q9Y496),0.036 (inactive)
23,KDM5D isoform 3 (UniProt Q9BY66),-0.305 (inactive)
